This passage reports morphology score and SARS-CoV-2 infection rate results from the supplement of paper PMC13380429.

The test system of test [1] is Vero E6 infected with SARS-CoV-2. Description: morphology score (similarity to uninfected cells); higher = more like uninfected cells. The conditions noted are these: 24 h.
Test [2] shares this test system. Description: SARS-CoV-2 infection rate relative to infected DMSO; higher = more infection, active = 60 or less. The following applies: 24 h.

Structures are written as SMILES.

Take `CN(C)c1cccc(Oc2cnc(Nc3cccc(O)c3)nc2)c1` (10 µM): the morphology score in test [1] turned out to be 0.0803. Besides, the SARS-CoV-2 infection rate in test [2] is 109% (inactive).
For `CN(C(=O)CN1C(=O)COc2cc(Cl)c(Cl)cc21)[C@@H](CN1CCCC1)c1ccc(-c2cccc(C(N)=O)c2)cc1` (0.833333 µM), in that order: 0.0807 and 104% (inactive).
`O=C(O)C1=CCCNC1` [guvacine] (10 µM): the morphology score in test [1] worked out at 0.2. In addition, the SARS-CoV-2 infection rate in test [2] is 93% (inactive).
For `CS(=O)(=O)c1ccc(-c2nnc(/C=C/c3nnc(-c4ccc(C#N)cc4)o3)n2-c2ccccc2Cl)nc1` (10 µM), in that order: 0.0833 and 99% (inactive).
In turn, `O=C(O)CSc1nnc(Br)n1-c1ccc(C2CC2)c2ccccc12` [lesinurad] (10 µM) yielded a morphology score in test [1] of 0.0859. The SARS-CoV-2 infection rate in test [2] is 95% (inactive).
In turn, `COc1ccc(-c2cc3c(C)nc(N)nc3n([C@H]3CC[C@H](OCCO)CC3)c2=O)cn1` (0.833333 µM) showed a morphology score in test [1] of 0.0503. In test [2], the SARS-CoV-2 infection rate was 102% (inactive).
For `CCCCN1CCCC1CNC(=O)c1cc(C#N)c2ccccc2c1OC` (centres undefined) [nafadotride] (10 µM), in that order: 0.327 and 89% (inactive).
`CC1Sc2c(C(=O)O)c(=O)c3cc(F)c(N4CCNCC4)cc3n21` (centres undefined) [ulifloxacin] (10 µM) registered a morphology score in test [1] of -0.0402. Moreover, the SARS-CoV-2 infection rate in test [2] is 106% (inactive).
For `O=C(CN1CCNCC1)NC1CCCCC1` [esaprazole] (10 µM), in that order: 0.0266 and 104% (inactive).
For `CCOC(=O)c1ncc2[nH]c3cccc(OC(C)C)c3c2c1C` (10 µM), in that order: 0.286 and 88.5% (inactive).
Regarding `C/C(=N\NC(=S)N1CCC1)c1ccccn1` (0.833333 µM), the morphology score in test [1] was determined as 0.0268. Besides, the SARS-CoV-2 infection rate in test [2] is 114% (inactive).
For `CCS(=O)(=O)N1CCC([C@@H](C)n2c(C)c(C(=O)NCc3c(OC)cc(C)[nH]c3=O)c3ccccc32)CC1` (10 µM), in that order: -0.000259 and 102% (inactive).
Regarding `C[C@H]1[C@H](NC(=O)/C(=N\OC(C)(C)C(=O)O)c2csc(N)n2)C(=O)N1S(=O)(=O)O` [aztreonam] (10 µM), the morphology score in test [1] is -0.0447. The SARS-CoV-2 infection rate in test [2] was 94% (inactive).
For `O=[N+]([O-])c1cnc(Sc2nnc(O)n2-c2ccc3c(c2)OCCO3)s1` (0.833333 µM), in that order: 0.392 and 76.5% (inactive).
`CC(C)n1cnc2c(NCCc3ccc(O)cc3)nc(-c3csc4ccccc34)nc21` [stemregenin-1] (10 µM): the morphology score in test [1] came to 0.692. For the same molecule, in test [2], the SARS-CoV-2 infection rate was 67% (inactive).
For `O=S(=O)(/N=C/c1c(O)ccc2ccccc12)c1cccs1` (10 µM), in that order: 0.103 and 98.5% (inactive).
`Clc1ccc(COC(Cn2ccnc2)c2ccc(Cl)cc2Cl)cc1` (centres undefined) [econazole] (10 µM) returned a morphology score in test [1] of -0.225. The SARS-CoV-2 infection rate in test [2] is 101% (inactive).
`COc1cc(Nc2ncc3c(n2)-c2ccc(Cl)cc2C(c2c(F)cccc2OC)=NC3)ccc1C(=O)O` [alisertib] (0.833333 µM) yielded a morphology score in test [1] of 0.272. Besides, in test [2], the SARS-CoV-2 infection rate was 112% (inactive).
For `CC(C)[N+](C)(CCOC(=O)C1c2ccccc2Oc2ccccc21)C(C)C` [propantheline] (10 µM), in that order: 0.214 and 99.5% (inactive).
For `O=C(c1ccccc1)C(O)c1ccccc1` (centres undefined) [benzoin] (10 µM), in that order: -0.114 and 101% (inactive).
For the molecule `CC(C)(C)c1cc(C=C(C#N)C#N)cc(Br)c1O` (10 µM), the morphology score in test [1] came to 0.14. Further, the SARS-CoV-2 infection rate in test [2] is 108% (inactive).
`O=C(O)CCCN1CCC(O[C@@H](c2ccc(Cl)cc2)c2ccccn2)CC1` [bepotastine] (10 µM) registered a morphology score in test [1] of 0.0921. For the same molecule, the SARS-CoV-2 infection rate in test [2] is 90% (inactive).
For `O=C1N[C@@H]2[C@@H](O)[C@@H](O)[C@H](O)[C@@H](CO)N2C1=O` [kifunensine] (10 µM), in that order: 0.19 and 94% (inactive).
For `CC[C@H]1OC(=O)[C@H](C)C(=O)[C@H](C)[C@@H](O[C@@H]2O[C@H](C)C[C@H](N(C)C)[C@H]2O)[C@](C)(OC)C[C@@H](C)C(=O)[C@H](C)[C@H]2N(CCCCn3cnc(-c4cccnc4)c3)C(=O)O[C@]12C` [telithromycin] (10 µM), in that order: 0.0131 and 118% (inactive).
For the molecule `CCN(CC)CC1CCN(c2ncc3ncnc(Nc4ccc(F)c(Cl)c4)c3n2)CC1` (10 µM), the morphology score in test [1] is -0.273. Further, the SARS-CoV-2 infection rate in test [2] is 112% (inactive).
For `CNCCN(C)Cc1c[nH]nc1-c1ccc(O[C@H]2C[C@H](OCCC3CCOCC3)C2)cc1` (10 µM), in that order: -0.0509 and 108% (inactive).
For `O=C(c1ccc(F)cc1)C1CCN(CCn2c(=O)[nH]c3ccccc3c2=O)CC1` [ketanserin] (10 µM), in that order: 0.144 and 106% (inactive).
